Compound activity (PubChem BioAssay)
CYP2C9 activ = increases human cytochrome P450 2C9 activity; activation factor at 5 µM; recombinant CYP2C9, luciferin-H conversion, luminescence; stronger effect = higher value; factor 1 = untreated enzyme, 0 = blocked; P11712; 1.4% of 96,000 active;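 active means activation factor of 2 or more for CYP2C9 at a 5 µM dose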;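 further: 0 = sulfaphenazole-blocked wells and 1 = vehicle-only wells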
CYP2C19 inh = human CYP2C19 inhibition. inhibition, % at 5 µM. AID 778. CYP2C19 Supersomes, luciferin-H EGE luminescence, 30 min. P33261. 21% of 96,000 active;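 active means CYP2C19 inhibition above a set limit at 5 µM in the primary screen, cut at about 50% in these data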;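 further: plate controls were negative control wells for no effect and 2.5 mM tranylcypromine positive control for full effect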
CYP2C9 inh = human CYP2C9 inhibition. CYP2C9 Supersomes, luciferin-H conversion, luminescence. inhibition, % at 5 µM. 20% of 96,000 active;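 active means blocking of liver enzyme CYP2C9 beyond about 50% at 5 µM, limit read from the data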
Cav32 inh = blocks human Cav3.2 T-type calcium channel | O95180 | 4% of 100,000 active | Cav3.2-expressing cells, Fluo-4 calcium fluorescence FDSS; stronger effect = lower value | AID 449739 | B-score at 10 µM;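 active means single-dose well whose peak fluorescence ratio is a statistical outlier from its plate by either plate-standardised score or position-corrected B-score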
CYP2C19 activ = activators of human cytochrome P450 2C19; P33261; recombinant CYP2C19, luciferin-H EGE luminescence; stronger effect = higher value; 0 = fully inhibited enzyme, 1 = untreated enzyme; activation factor at 5 µM; 96,000 tested, under 10 active; AID 1025;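 active means activation factor of at least 2 at 5 µM in the primary screen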;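 further: 0 = wells with 2.5 mM tranylcypromine and 1 = vehicle-only wells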
The depositor's hits bear a star; x = no result shown. In the library only some 27% were active in any assay of this set; here they are far more common.

SMILES	CYP2C9 activ	CYP2C19 inh	CYP2C9 inh	Cav32 inh	CYP2C19 activ
Cc1nc2cc(C(F)(F)F)ccc2n1C1CCN(C(=O)N2CCOCC2)CC1	0.7	9	27	1.4	0.9
COc1ccc(OC)c(C2C(C#N)=C(N)Oc3cc(N)ccc32)c1 (stereo not given)	0.1	94*	92*	-0.87	0.1
COc1ccc(C(c2nnnn2C2CCCC2)N2CCC(C(N)=O)CC2)c(OC)c1 (stereo not given)	1	6	4	x	0.9
Cc1ccc(N(C)C(=O)N2CCN(c3ccccn3)CC2)cc1	0.5	21	53*	0.89	0.8
O=C(c1ccccc1)N(Cc1ccc(F)cc1)Cc1nc2ccccc2c(=O)[nH]1	x	x	x	-0.86	x
CCN(CC)CCn1c(NCc2ccc(OC)cc2)nc2ccccc21	1	-7	-3	0.079	1.1
COc1ccc2c(c1)C(=O)CC(c1ccccc1F)O2 (stereo not given)	1.1	87*	-13	x	0.1
O=C(CNC(=O)OCc1ccccc1)NCC(=O)N1CCCC1C(=O)OCc1ccccc1 (stereo not given)	0.9	0	5	0.027	1
O=c1nc2sc3ccccc3n2c(=O)n1-c1cccc(Cl)c1	0.7	68*	28	0.75	0.3
c1ccc(-c2nnc3sc(-c4ccncc4)nn23)cc1	0.9	44	14	0.98	0.6
Cc1[nH]nc2c1-c1nc3ccccc3nc1C(C)(C)C2	0.6	68*	38	-1.7	0.3
CCOC(=O)c1ccc(S(=O)(=O)Nc2cc(C(C)(C)C)no2)cc1	0.2	16	83*	-0.42	0.8
CCOc1ccc2ccccc2c1C(=O)Nc1cc(=O)n(C)c(=O)n1C	x	x	x	0.58	x
Cc1cccc(-c2nc(CS(=O)CC(=O)NCC3CCCO3)c(C)o2)c1 (stereo not given)	0.9	10	6	0.12	0.9
Cc1cc(-c2ccccc2)nc(SCC(=O)c2cccc([N+](=O)[O-])c2)n1	0.3	44	68*	-2.6	0.6
Clc1ccc(OCCN2CCOCC2)cc1Cl	1	32	1	-4*	0.7
CN(CC(=O)NC1CCCCCC1)S(=O)(=O)c1ccc2c(c1)n(C)c(=O)c(=O)n2C	1	-8	-4	1.3	1.1
Cc1cc(C)n(CC(=O)N/N=C/c2ccco2)n1	0.9	-1	5	-0.49	1
CC(=O)Nc1ccccc1-c1nc2ccccc2nc1OCC(=O)c1ccc(Br)cc1	0.4	10	58*	-1.2	0.9
CCOC(=O)c1cccc(NC(=O)CN2C(=O)C3C4C=CC(C4)C3C2=O)c1 (stereo not given)	0.5	18	48	0.9	0.8
CCOC(=O)C(CC)(CC)C(=O)/C=C/c1cccc(Br)c1	x	x	x	0.67	x
O=S(=O)(Nc1ccccc1Cl)c1ccc(F)cc1	0.5	89*	51*	-1.2	0.1
CC1Cc2ccccc2N1C(=O)CSc1nc(-c2ccco2)cc(C(F)(F)F)n1 (stereo not given)	0.9	2	8	0.65	1
CCNC(=O)NC(=O)CSc1nc2ccccc2n1CCOC	0.4	22	61*	0.2	0.8
Cc1onc(-c2ccccc2Cl)c1C(=O)Nc1cccc2cccnc12	0.5	76*	46	-3	0.2
SMILES	CYP2C9 activ	CYP2C19 inh	CYP2C9 inh	Cav32 inh	CYP2C19 activ
CCCCNC(=O)c1ccc2c(c1)N(CC)C(=O)c1ccccc1S2(=O)=O	0.1	46	90*	0.037	0.5
CC(C)OC(=O)c1c(NS(=O)(=O)c2ccccc2)sc2c1CCCC2	x	x	x	-8*	x
O=C1CSC(c2ccccc2F)N1CCN1CCCCC1 (stereo not given)	1.1	43	-11	0.39	0.6
CC(C)(C)C(=O)c1cn(CC(=O)NCc2ccc3c(c2)OCO3)c2ccccc12	0.5	53*	50*	-4	0.5
Cc1ccc(CNC(=O)[C@H]2C[C@@H]2[C@H](NP(=O)(c2ccccc2)c2ccccc2)c2ccccc2)o1	x	x	x	-2	x
COC(=O)/C(=C/c1c[nH]c2ccccc12)[N+](=O)[O-]	1.2	-3	-16	-0.67	1
CC(=O)Nc1ccc(S(=O)(=O)NC(CC(=O)N(C)Cc2ccccc2)C(C)C)cc1 (stereo not given)	1	25	-2	0.48	0.7
CCc1nnc(NC(=O)CSc2nnc(COc3ccccc3)n2Cc2ccccc2)s1	x	x	x	2.4	x
